In paper PMC11062922 (Nature Chemical Biology, 2023) one finds potency estimated from few doses data, which are given here for 21 molecules.

What all share (design): species or system human, MV4-11 + K-562 + COLO205 + SK-N-BE2 + OVCAR-8
In one assay the test system is PDGFRB. Conditions: read-out: apparent Kd, compound concentrations: 100 nM and 1000 nM (sheet 'Samples'), n = 1.
Another assay relates to PI4KA. Conditions: read-out: apparent Kd, compound concentrations: 100 nM and 1000 nM (sheet 'Samples'), n = 1.
A further assay concerns PIK3CG. The conditions noted are these: read-out: apparent Kd, compound concentrations: 100 nM and 1000 nM (sheet 'Samples'), n = 1.
The subject of a further assay is PRKDC. The conditions noted are these: read-out: apparent Kd, compound concentrations: 100 nM and 1000 nM (sheet 'Samples'), n = 1.
The test system of another assay is PIM3. Conditions: read-out: apparent Kd, compound concentrations: 100 nM and 1000 nM (sheet 'Samples'), n = 1.
A further assay concerns PIM2. The conditions noted are these: read-out: apparent Kd, n = 1.
The test system of the next assay is TESK2. The conditions noted are these: read-out: apparent Kd, compound concentrations: 100 nM and 1000 nM (sheet 'Samples'), n = 1.
The next assay relates to PKN2. Conditions: read-out: apparent Kd, n = 1.
For another assay, the system named is PKN3. Conditions: read-out: apparent Kd; compound concentrations:100 nM and 1000 nM (sheet 'Samples'); n = 1.
The next assay deals with PI4KB. Conditions: read-out: apparent Kd, compound concentrations: 100 nM and 1000 nM (sheet 'Samples'), n = 1.
Another assay concerns PDXK. Conditions: read-out: apparent Kd, compound concentrations: 100 nM and 1000 nM (sheet 'Samples'), n = 1.
Another assay deals with PRKD2. The conditions noted are these: read-out: apparent Kd; compound concentrations:100 nM and 1000 nM (sheet 'Samples'); n = 1.
The test system of another assay is SLK. The conditions noted are these: read-out: apparent Kd, compound concentrations: 100 nM and 1000 nM (sheet 'Samples'), n = 1.
Another assay deals with RIPK2. The conditions noted are these: read-out: apparent Kd; compound concentrations: 100 nM and 1000 nM (sheet 'Samples'), CATDS: 1; n = 1.
[1] abbreviates: compound concentrations:100 nM and 1000 nM (sheet 'Samples').

Where two headings read alike, the source gives them in different places.

`O=C(NCCNc1ccnc(Nc2ccc(F)cc2)n1)Nc1ccccc1F` [GSK1379880A]: the potency estimated from few doses with PDGFRB (CATDS: 0.36710217729011002) was 1450 nM.
`CN(C)S(=O)(=O)c1cc(-c2ccc3nccc(-c4cccc(S(N)(=O)=O)c4)c3c2)cnc1N` [GSK1669921A]: the values for the potency estimated from few doses in the assay with PI4KA (CATDS: 0.112986099678868), with PIK3CG (CATDS: 0.14675867951409499) and with PRKDC (CATDS: 0.12241161716625901) were 1300 nM, 466 nM and 920 nM, respectively.
As for `CN(C)CCOc1ccc(-c2cc(-c3ccc(Cl)c(O)c3)c(-c3ccncc3)[nH]2)cc1.CN(C)CCOc1ccc(-c2cc(-c3ccc(Cl)c(O)c3)c(-c3ccncc3)[nH]2)cc1.Cl.Cl` [SB-684387-B], in the assay with PI4KA (CATDS: 0.33665131532266801), the potency estimated from few doses was 1060 nM.
Regarding `CCSc1ccc(-c2nc3n(c2-c2ccncc2)CCC3)cc1.CCSc1ccc(-c2nc3n(c2-c2ccncc2)CCC3)cc1.Cl.Cl` [SKF-106164-A2], the potency estimated from few doses in the assay with PIM3 (CATDS: 1) was 1300 nM.
On to `COc1cc(Nc2nccc(N3CCC(NC(=O)Nc4cc(C)ccc4C)C3)n2)cc(OC)c1OC` (stereo not shown) [GSK1379762_KCGS], for which the potency estimated from few doses with PIM2 (compound concentrations: 100 nM and 1000 nM (sheet 'Samples'), CATDS: 1) is 1940 nM.
For the molecule `O=C1Nc2ccc(I)cc2C1=Cc1cc(Br)c(O)c(Br)c1` [GW305074X_KCGS], the potency estimated from few doses with PIM2 (setting [1]) is 2090 nM.
Turning to `Cc1cc(-c2ccc3c(c2)CC[C@@H](N[C@@H](C)c2ccccc2)C3)cnc1N.Cc1cc(-c2ccc3c(c2)CC[C@@H](N[C@@H](C)c2ccccc2)C3)cnc1N.Cl.Cl` [GW412617A], the potency estimated from few doses is 1020 nM in the assay with PIM3 (CATDS: 0.55054057410094004) and 1470 nM with TESK2 (CATDS: 0.45795860987145298).
`CCn1c(-c2nonc2N)nc2ccccc21` [SB-693162]: the potency estimated from few doses with PKN2 (setting [1]) was 157 nM; in the assay on PKN3, 1280 nM.
For `Nc1ncc(-c2ccc3nccc(-c4ccncc4)c3c2)cc1S(=O)(=O)N1CCCCC1` [GSK1693850A], the potency estimated from few doses in the assay on PI4KA (CATDS: 8.4526475439373194E-2) is 464 nM; in the assay with PI4KB (CATDS: 7.2380110997406405E-2), 777 nM; with PIK3CG (CATDS: 0.150773969962682) it was 88.7 nM; in the assay on PIM2 (compound concentrations: 100 nM and 1000 nM (sheet 'Samples'), CATDS: 5.9438014075045897E-2), 1790 nM; in the assay with PRKDC (CATDS: 8.88426876970108E-2), 398 nM.
Turning to `COc1ccc(NC(=O)Nc2ccc(C)c(-c3ccc(C(=O)Nc4ccncc4)cc3)c2)cc1` [GSK1398475A], in the assay with PDGFRB (CATDS: 1), the potency estimated from few doses is 1680 nM.
With `COc1ncc(-c2cc(-c3ncc(CN4C[C@@H](C)O[C@@H](C)C4)o3)c3cn[nH]c3c2)cc1NS(C)(=O)=O` [GSK2292767], the values for the potency estimated from few doses in the assay on PDXK (CATDS: 9.0064918958082996E-2), in the assay with PIK3CG (CATDS: 0.13255621983520199) and with PRKDC (CATDS: 9.7121910991741403E-2) were 779 nM, 142 nM and 515 nM, respectively.
Consider `Cc1cccc(-c2nc(Nc3ccc4c(cnn4C)c3)c3ccccc3n2)n1` [GW876731X], for which the potency estimated from few doses with PRKD2 is 26.7 nM.
`CCn1c(-c2ccoc2)nc2cnccc21` [SB-733887]: the potency estimated from few doses in the assay with PDXK (CATDS: 1) is 1740 nM.
As for `CCn1c(-c2ccncc2)nc2cnccc21` [SB-735216], the potency estimated from few doses with PKN2 (compound concentrations: 100 nM and 1000 nM (sheet 'Samples'), CATDS: 0.34889068310517501) is 2400 nM.
For the molecule `Cn1ccc(-c2cccc(Nc3ccnc4cc(-c5nccs5)ccc34)c2)n1` [GW525701_KCGS], the potency estimated from few doses in the assay with PDXK (CATDS: 0.47551644164597001) is 1690 nM.
On to `CCCc1ccc(S(=O)(=O)NC2CCN(c3ccnc(Nc4ccc(OC)cc4)n3)C2)cc1` (stereo not shown) [GSK1379737A], for which the potency estimated from few doses in the assay with PI4KB (CATDS: 1) is 901 nM.
Consider `Cc1nn(-c2ccccc2)c(O)c1C(=O)c1ccccc1` [RO1151080-000], for which the potency estimated from few doses in the assay on TESK2 (CATDS: 1) is 1360 nM.
As to `COc1cc2ncn(-c3cc(OCC4CCCO4)c(C(N)=O)s3)c2cc1OC` (stereo not shown) [GSK204607A], in the assay on SLK (CATDS: 0.28828322823587899), the potency estimated from few doses was 1160 nM.
Consider `O=C1NC(=O)C(c2ccccc2Cl)=C1Nc1cccc(O)c1` [SB-390527], for which the potency estimated from few doses in the assay on SLK (CATDS: 1) was 1140 nM.
For `Nc1nonc1-c1nc2cnccc2n1C1CC1` [SB-736302], the potency estimated from few doses in the assay with PKN2 (compound concentrations: 100 nM and 1000 nM (sheet 'Samples'), CATDS: 0.42822259112974997) was 348 nM.
On to `Cc1cc(O)cc(C)c1/C=C/c1cncc(C(=O)OC(C)(C)C)c1` [GW439255X], for which the potency estimated from few doses with RIPK2 was 437 nM.
